{
  "source": "PubChem BioAssay (NCATS)",
  "note": "Results filed as inconclusive are left out. Activity calls are given as the source filed them. Calls follow the shape of the full dose curve. % is scaled to controls: 0 for no effect and ±100 for the full control effect.",
  "data": [
    {"test": "Primary qHTS for inhibitors of SARS-S pseudo-typed particle cell entry (AID 1479145); also: nearly all actives have a fitted effect of over 45% in size", "details": "SARS-S pseudotyped particle cell entry, luciferase reporter; series mostly up to 57.1 µM; activity change, negative = inhibition: at the top concentration", "values": [
      {"smiles": "S=P(N1CC1)(N1CC1)N1CC1", "outcome": "inactive [at 0.573 µM]"},
      {"smiles": "COc1nccnc1NS(=O)(=O)c1ccc(N)cc1", "outcome": "inactive"},
      {"smiles": "CO[C@@]1(NC(=O)Cc2cccs2)C(=O)N2C(C(=O)O)=C(COC(N)=O)CS[C@@H]21", "outcome": "inactive"},
      {"smiles": "Cc1ncc(CO)c(CO)c1O", "activity change, negative = inhibition": "-4.29% (inactive)"},
      {"smiles": "Nc1ccc(S(=O)(=O)NC(=O)c2ccccc2)cc1", "activity change, negative = inhibition": "-0.783% (inactive)"},
      {"smiles": "CN(C)C(=O)COC(=O)Cc1ccc(OC(=O)c2ccc(N=C(N)N)cc2)cc1", "outcome": "inactive"},
      {"smiles": "Nc1ccc(S(=O)(=O)Nc2ccnn2-c2ccccc2)cc1", "activity change, negative = inhibition": "-3.67% [at 26.4 µM] (inactive)"},
      {"smiles": "Cc1ccc(Cl)c(Nc2ccccc2C(=O)O)c1Cl", "outcome": "inactive"},
      {"smiles": "CCCC(=O)OCOC(=O)C1=C(C)NC(C)=C(C(=O)OC)C1c1cccc(Cl)c1Cl", "note": "(stereo unspecified)", "outcome": "inactive"},
      {"smiles": "CC(=O)OC(C)C[N+](C)(C)C", "note": "(stereo unspecified)", "activity change, negative = inhibition": "-3.72% (inactive)"},
      {"smiles": "Cc1cccn2c(=O)c(-c3nnn[nH]3)cnc12", "outcome": "inactive [at 26.4 µM]"},
      {"smiles": "NC(=O)c1ccc([N+](=O)[O-])cc1Cl", "activity change, negative = inhibition": "-34.1% (inactive)"},
      {"smiles": "Cc1ccccc1OCC(O)CO", "note": "(stereo unspecified)", "activity change, negative = inhibition": "-25.6% (inactive)"},
      {"smiles": "Cc1c(F)c(N2CCNC(C)C2)cc2c1c(=O)c(C(=O)O)cn2C1CC1", "note": "(stereo unspecified)", "activity change, negative = inhibition": "-9.29% (inactive)"},
      {"smiles": "CN(C)CCN(Cc1ccsc1)c1ccccn1", "activity change, negative = inhibition": "-6.18% (inactive)"},
      {"smiles": "CC(=O)Oc1cccc(O)c1", "activity change, negative = inhibition": "-28.5% (inactive)"},
      {"smiles": "CCN1CCCC1CNC(=O)c1cc(S(=O)(=O)CC)c(N)cc1OC", "note": "(stereo unspecified)", "outcome": "inactive"},
      {"smiles": "O=C1c2c(O)cccc2Cc2cccc(O)c21", "activity change, negative = inhibition": "-15.1% (inactive)"},
      {"smiles": "Cc1cc(NS(=O)(=O)c2ccc(N)cc2)nc(C)n1", "activity change, negative = inhibition": "-4.45% (inactive)"},
      {"smiles": "CCCCCCCCCCCCCCCC(=O)OCCC1CCN(CCCN2c3ccccc3Sc3ccc(S(=O)(=O)N(C)C)cc32)CC1", "activity change, negative = inhibition": "-7.44% (inactive)"},
      {"smiles": "CS(=O)(=O)c1ccc([C@@H](O)[C@@H](CO)NC(=O)C(Cl)Cl)cc1", "activity change, negative = inhibition": "-21.1% (inactive)"},
      {"smiles": "CCCCCCCCCCCCCCCC(=O)OC(C)C", "activity change, negative = inhibition": "3.68% (inactive)"},
      {"smiles": "CCN(CC)CCNC(=O)c1ccc(N)cc1", "activity change, negative = inhibition": "-16.4% (inactive)"},
      {"smiles": "O=S(=O)(O)CCS", "outcome": "inactive"},
      {"smiles": "CCCN1CCCC[C@H]1C(=O)Nc1c(C)cccc1C", "activity change, negative = inhibition": "-25.8% (inactive)"},
      {"smiles": "Nc1ccc(S(=O)(=O)Nc2ccc(Cl)nn2)cc1", "activity change, negative = inhibition": "-16.5% (inactive)"},
      {"smiles": "CCOC(=O)O[C@]1(C(=O)OCCl)CC[C@H]2[C@@H]3CCC4=CC(=O)C=C[C@]4(C)[C@H]3[C@@H](O)C[C@@]21C", "outcome": "inactive"},
      {"smiles": "O=S(=O)(O)c1ccc2nc(-c3ccccc3)[nH]c2c1", "outcome": "inactive"},
      {"smiles": "Nc1ccc(C(=O)Oc2ccccc2)c(O)c1", "outcome": "inactive"},
      {"smiles": "CC(=O)[C@@]1(O)CC[C@H]2[C@@H]3C[C@H](C)C4=CC(=O)C=C[C@]4(C)[C@@]3(F)[C@@H](O)C[C@@]21C", "outcome": "inactive"},
      {"smiles": "CC(=O)CC(c1ccccc1)c1c(O)c2ccccc2oc1=O", "note": "(stereo unspecified)", "outcome": "inactive"},
      {"smiles": "CC(C)(Oc1ccc(Cl)cc1)C(=O)OCCCOC(=O)C(C)(C)Oc1ccc(Cl)cc1", "outcome": "inactive"},
      {"smiles": "C#C[C@]1(O)CC[C@H]2[C@@H]3CCc4cc(OC5CCCC5)ccc4[C@H]3CC[C@@]21C", "activity change, negative = inhibition": "-18.4% (inactive)"},
      {"smiles": "NC(N)=Nc1nc(CSCC/C(N)=N/S(N)(=O)=O)cs1", "outcome": "inactive"},
      {"smiles": "CCOC(=O)[C@H](CCc1ccccc1)N[C@@H](C)C(=O)N1CCC[C@H]1C(=O)O", "activity change, negative = inhibition": "2.06% (inactive)"},
      {"smiles": "CCO/C([O-])=N/c1c[n+](N2CCOCC2)no1", "activity change, negative = inhibition": "-20.6% (inactive)"},
      {"smiles": "O=C(O)[C@@H](O)[C@H](O)[C@H](O)[C@@H](O)C(=O)O", "activity change, negative = inhibition": "1.83% (inactive)"},
      {"smiles": "Cc1nnc(NS(=O)(=O)c2ccc(N)cc2)s1", "outcome": "inactive"}
    ]},
    {"test": "Primary qHTS for Huh7 cytotoxicity: counterscreen for inhibitors of MERS-S pseudotyped particle cell entry (AID 1479147)", "details": "cell viability read-out; series mostly up to 57.1 µM; activity change, negative = cytotoxicity: at the top concentration", "values": [
      {"smiles": "S=P(N1CC1)(N1CC1)N1CC1", "activity change, negative = cytotoxicity": "-8.32% [at 0.573 µM] (inactive)"},
      {"smiles": "COc1nccnc1NS(=O)(=O)c1ccc(N)cc1", "outcome": "inactive"},
      {"smiles": "CO[C@@]1(NC(=O)Cc2cccs2)C(=O)N2C(C(=O)O)=C(COC(N)=O)CS[C@@H]21", "outcome": "inactive"},
      {"smiles": "Cc1ncc(CO)c(CO)c1O", "outcome": "inactive"},
      {"smiles": "Nc1ccc(S(=O)(=O)NC(=O)c2ccccc2)cc1", "outcome": "inactive"},
      {"smiles": "CN(C)C(=O)COC(=O)Cc1ccc(OC(=O)c2ccc(N=C(N)N)cc2)cc1", "outcome": "inactive"},
      {"smiles": "Nc1ccc(S(=O)(=O)Nc2ccnn2-c2ccccc2)cc1", "activity change, negative = cytotoxicity": "1.13% [at 26.4 µM] (inactive)"},
      {"smiles": "Cc1ccc(Cl)c(Nc2ccccc2C(=O)O)c1Cl", "activity change, negative = cytotoxicity": "0.494% (inactive)"},
      {"smiles": "CCCC(=O)OCOC(=O)C1=C(C)NC(C)=C(C(=O)OC)C1c1cccc(Cl)c1Cl", "note": "(stereo unspecified)", "outcome": "inactive"},
      {"smiles": "CC(=O)OC(C)C[N+](C)(C)C", "note": "(stereo unspecified)", "activity change, negative = cytotoxicity": "0.695% (inactive)"},
      {"smiles": "Cc1cccn2c(=O)c(-c3nnn[nH]3)cnc12", "outcome": "inactive [at 26.4 µM]"},
      {"smiles": "NC(=O)c1ccc([N+](=O)[O-])cc1Cl", "outcome": "inactive"},
      {"smiles": "Cc1ccccc1OCC(O)CO", "note": "(stereo unspecified)", "outcome": "inactive"},
      {"smiles": "Cc1c(F)c(N2CCNC(C)C2)cc2c1c(=O)c(C(=O)O)cn2C1CC1", "note": "(stereo unspecified)", "outcome": "inactive"},
      {"smiles": "CN(C)CCN(Cc1ccsc1)c1ccccn1", "activity change, negative = cytotoxicity": "-11.1% (inactive)"},
      {"smiles": "CC(=O)Oc1cccc(O)c1", "activity change, negative = cytotoxicity": "-2.18% (inactive)"},
      {"smiles": "CCN1CCCC1CNC(=O)c1cc(S(=O)(=O)CC)c(N)cc1OC", "note": "(stereo unspecified)", "outcome": "inactive"},
      {"smiles": "O=C1c2c(O)cccc2Cc2cccc(O)c21", "activity change, negative = cytotoxicity": "0.203% (inactive)"},
      {"smiles": "Cc1cc(NS(=O)(=O)c2ccc(N)cc2)nc(C)n1", "activity change, negative = cytotoxicity": "-6.29% (inactive)"},
      {"smiles": "CCCCCCCCCCCCCCCC(=O)OCCC1CCN(CCCN2c3ccccc3Sc3ccc(S(=O)(=O)N(C)C)cc32)CC1", "outcome": "inactive"},
      {"smiles": "CS(=O)(=O)c1ccc([C@@H](O)[C@@H](CO)NC(=O)C(Cl)Cl)cc1", "outcome": "inactive"},
      {"smiles": "CCCCCCCCCCCCCCCC(=O)OC(C)C", "outcome": "inactive"},
      {"smiles": "CCN(CC)CCNC(=O)c1ccc(N)cc1", "outcome": "inactive"},
      {"smiles": "O=S(=O)(O)CCS", "activity change, negative = cytotoxicity": "3.05% (inactive)"},
      {"smiles": "CCCN1CCCC[C@H]1C(=O)Nc1c(C)cccc1C", "outcome": "inactive"},
      {"smiles": "Nc1ccc(S(=O)(=O)Nc2ccc(Cl)nn2)cc1", "activity change, negative = cytotoxicity": "0.519% (inactive)"},
      {"smiles": "CCOC(=O)O[C@]1(C(=O)OCCl)CC[C@H]2[C@@H]3CCC4=CC(=O)C=C[C@]4(C)[C@H]3[C@@H](O)C[C@@]21C", "outcome": "inactive"},
      {"smiles": "O=S(=O)(O)c1ccc2nc(-c3ccccc3)[nH]c2c1", "outcome": "inactive"},
      {"smiles": "Nc1ccc(C(=O)Oc2ccccc2)c(O)c1", "outcome": "inactive"},
      {"smiles": "CC(=O)[C@@]1(O)CC[C@H]2[C@@H]3C[C@H](C)C4=CC(=O)C=C[C@]4(C)[C@@]3(F)[C@@H](O)C[C@@]21C", "outcome": "inactive"},
      {"smiles": "CC(=O)CC(c1ccccc1)c1c(O)c2ccccc2oc1=O", "note": "(stereo unspecified)", "outcome": "inactive"},
      {"smiles": "CC(C)(Oc1ccc(Cl)cc1)C(=O)OCCCOC(=O)C(C)(C)Oc1ccc(Cl)cc1", "activity change, negative = cytotoxicity": "0.368% (inactive)"},
      {"smiles": "C#C[C@]1(O)CC[C@H]2[C@@H]3CCc4cc(OC5CCCC5)ccc4[C@H]3CC[C@@]21C", "outcome": "inactive"},
      {"smiles": "NC(N)=Nc1nc(CSCC/C(N)=N/S(N)(=O)=O)cs1", "outcome": "inactive"},
      {"smiles": "CCOC(=O)[C@H](CCc1ccccc1)N[C@@H](C)C(=O)N1CCC[C@H]1C(=O)O", "outcome": "inactive"},
      {"smiles": "CCO/C([O-])=N/c1c[n+](N2CCOCC2)no1", "activity change, negative = cytotoxicity": "0.897% (inactive)"},
      {"smiles": "O=C(O)[C@@H](O)[C@H](O)[C@H](O)[C@@H](O)C(=O)O", "outcome": "inactive"},
      {"smiles": "Cc1nnc(NS(=O)(=O)c2ccc(N)cc2)s1", "activity change, negative = cytotoxicity": "-7.2% (inactive)"}
    ]}
  ]
}
